PMC7862700, “An all-to-all approach to the identification of sequence-specific readers for epigenetic DNA modifications on cytosine”

Tests used:
Assay in all cases: DAPPL (digital affinity profiling via proximity ligation, sequencing); 10 mM Tris-HCl pH 7.5, 50 mM NaCl, 1 mM DTT, 4% glycerol, room temperature, 30 min; GST-TFs on glutathione beads, 16-mer random dsDNA library, 0.1% formaldehyde crosslink after washing; high values mean tight binding
[1] = target: T1, FEV (Homo sapiens, UniProt Q99581 1-238); settings: protein: recombinant; tags: N-terminal GST; dsDNA, one strand shown
T1 sequence: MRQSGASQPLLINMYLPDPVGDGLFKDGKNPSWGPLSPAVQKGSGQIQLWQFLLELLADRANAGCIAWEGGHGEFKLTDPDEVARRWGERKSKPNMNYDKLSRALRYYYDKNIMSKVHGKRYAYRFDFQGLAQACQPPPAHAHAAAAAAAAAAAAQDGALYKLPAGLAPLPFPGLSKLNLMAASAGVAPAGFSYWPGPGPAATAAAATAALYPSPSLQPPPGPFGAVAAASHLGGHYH
Outline: (§1)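 After expression in yeast as GST fusions, human transcription factors were bound to glutathione beads, DNA-barcoded and mixed with a tag-only sample. The pools were incubated with 200 nmole of a 16-mer random double-stranded DNA library in Tris/NaCl/DTT/glycerol buffer (30 min, room temperature), washed and crosslinked with 0.1% formaldehyde. Proximity ligation with BsaI/T4 ligase ran for 1 h at 37 °C, before PCR amplification and sequencing on an Illumina NextSeq500. Binding signal is a hexamer's read frequency for a factor divided by its frequency for the tag-only sample.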

[2] = target: ETV5 (Homo sapiens, UniProt P41161 1-510); settings: protein: recombinant; tags: N-terminal GST; dsDNA, one strand shown
Outline: as §1

[3] = target: HSF1 (Homo sapiens, UniProt Q00613 1-529); settings: protein: recombinant; tags: N-terminal GST; chain copies: 3; dsDNA, one strand shown
Outline: as §1

[4] = target: T2, SPIC (Homo sapiens, UniProt Q8N5J4 1-248); settings: protein: recombinant; tags: N-terminal GST; dsDNA, one strand shown
T2 sequence: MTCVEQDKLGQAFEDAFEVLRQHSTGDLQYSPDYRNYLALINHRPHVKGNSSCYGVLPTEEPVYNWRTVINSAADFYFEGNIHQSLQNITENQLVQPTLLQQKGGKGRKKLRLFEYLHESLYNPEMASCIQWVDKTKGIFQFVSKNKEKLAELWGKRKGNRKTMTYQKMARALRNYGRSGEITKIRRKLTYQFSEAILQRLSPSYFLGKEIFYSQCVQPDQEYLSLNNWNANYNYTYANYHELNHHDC
Outline: as §1

[5] = target: ELF4 (Homo sapiens, UniProt Q99607 1-663); settings: protein: recombinant; tags: N-terminal GST; dsDNA, one strand shown
Outline: as §1

[6] = target: T3, ELK4 (Homo sapiens, UniProt P28324-2 1-405); settings: protein: recombinant; tags: N-terminal GST; dsDNA, one strand shown
T3 sequence: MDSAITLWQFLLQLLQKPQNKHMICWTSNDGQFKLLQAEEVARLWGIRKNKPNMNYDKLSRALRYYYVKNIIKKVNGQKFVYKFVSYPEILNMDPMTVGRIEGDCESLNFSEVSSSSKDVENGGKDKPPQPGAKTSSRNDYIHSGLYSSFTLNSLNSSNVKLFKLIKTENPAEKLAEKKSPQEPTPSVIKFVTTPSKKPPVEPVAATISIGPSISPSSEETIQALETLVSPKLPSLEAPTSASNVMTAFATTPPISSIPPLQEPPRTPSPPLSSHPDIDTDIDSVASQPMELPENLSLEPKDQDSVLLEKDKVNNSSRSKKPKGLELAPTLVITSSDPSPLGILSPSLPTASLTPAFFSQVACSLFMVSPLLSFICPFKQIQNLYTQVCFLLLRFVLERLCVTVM
Outline: as §1

[7] = target: T4, ETV2 (Homo sapiens, UniProt O00321 1-342); settings: protein: recombinant; tags: N-terminal GST; dsDNA, one strand shown
T4 sequence: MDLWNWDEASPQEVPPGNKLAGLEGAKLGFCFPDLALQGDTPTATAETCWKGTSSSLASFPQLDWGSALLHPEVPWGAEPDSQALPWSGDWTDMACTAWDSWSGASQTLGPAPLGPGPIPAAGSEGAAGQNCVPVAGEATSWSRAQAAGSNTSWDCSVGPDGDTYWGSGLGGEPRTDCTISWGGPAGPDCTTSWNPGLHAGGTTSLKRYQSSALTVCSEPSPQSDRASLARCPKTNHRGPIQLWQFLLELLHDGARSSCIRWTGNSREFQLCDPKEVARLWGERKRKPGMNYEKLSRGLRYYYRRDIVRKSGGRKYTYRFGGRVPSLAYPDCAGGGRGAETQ
Outline: as §1

[8] = target: T5, ELF3 (Homo sapiens, UniProt P78545 1-371); settings: protein: recombinant; tags: N-terminal GST; dsDNA, one strand shown
T5 sequence: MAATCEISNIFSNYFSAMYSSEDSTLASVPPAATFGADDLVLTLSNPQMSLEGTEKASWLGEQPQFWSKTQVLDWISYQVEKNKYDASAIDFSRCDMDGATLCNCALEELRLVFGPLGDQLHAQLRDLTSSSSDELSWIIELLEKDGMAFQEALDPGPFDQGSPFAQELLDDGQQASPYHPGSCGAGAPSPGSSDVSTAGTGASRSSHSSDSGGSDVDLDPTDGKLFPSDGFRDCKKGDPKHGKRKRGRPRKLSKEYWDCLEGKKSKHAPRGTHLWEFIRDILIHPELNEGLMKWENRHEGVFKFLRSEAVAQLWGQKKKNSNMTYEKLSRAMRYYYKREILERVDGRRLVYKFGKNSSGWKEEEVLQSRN
Outline: as §1

[9] = target: CRX (Homo sapiens, UniProt O43186 1-299); settings: protein: recombinant; tags: N-terminal GST; dsDNA, one strand shown
Outline: as §1

[10] = target: ETV1 (Homo sapiens, UniProt P50549 1-477); settings: protein: recombinant; tags: N-terminal GST; dsDNA, one strand shown
Outline: as §1

Sequence of HSF1 (Q00613 whole entry): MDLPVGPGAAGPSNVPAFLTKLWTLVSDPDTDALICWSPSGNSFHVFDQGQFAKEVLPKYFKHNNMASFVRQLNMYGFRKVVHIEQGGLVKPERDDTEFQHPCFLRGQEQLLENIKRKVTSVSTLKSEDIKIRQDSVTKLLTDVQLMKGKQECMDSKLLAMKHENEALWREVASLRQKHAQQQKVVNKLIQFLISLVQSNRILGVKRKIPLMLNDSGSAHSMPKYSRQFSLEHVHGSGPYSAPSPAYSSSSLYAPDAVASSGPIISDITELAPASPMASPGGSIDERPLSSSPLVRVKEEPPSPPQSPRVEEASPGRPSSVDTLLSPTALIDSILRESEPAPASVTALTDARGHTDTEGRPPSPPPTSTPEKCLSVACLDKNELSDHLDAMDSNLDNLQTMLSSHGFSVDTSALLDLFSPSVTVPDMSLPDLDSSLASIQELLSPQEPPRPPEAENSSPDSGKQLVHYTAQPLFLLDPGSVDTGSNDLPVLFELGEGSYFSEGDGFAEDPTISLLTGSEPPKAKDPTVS
Sequence of ETV5 (P41161 whole entry): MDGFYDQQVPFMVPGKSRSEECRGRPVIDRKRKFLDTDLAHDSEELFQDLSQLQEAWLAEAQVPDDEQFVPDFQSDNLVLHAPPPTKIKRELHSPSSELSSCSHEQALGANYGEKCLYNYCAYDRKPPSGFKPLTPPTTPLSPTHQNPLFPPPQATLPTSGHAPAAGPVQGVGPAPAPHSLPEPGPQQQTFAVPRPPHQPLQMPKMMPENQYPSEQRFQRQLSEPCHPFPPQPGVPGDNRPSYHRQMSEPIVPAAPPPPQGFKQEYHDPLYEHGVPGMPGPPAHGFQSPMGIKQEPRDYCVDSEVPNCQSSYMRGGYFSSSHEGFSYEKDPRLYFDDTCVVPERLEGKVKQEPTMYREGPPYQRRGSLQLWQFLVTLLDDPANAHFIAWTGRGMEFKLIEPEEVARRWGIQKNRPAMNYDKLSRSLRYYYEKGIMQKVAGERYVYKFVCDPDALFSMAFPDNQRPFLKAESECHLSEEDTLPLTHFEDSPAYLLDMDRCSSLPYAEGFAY
Sequence of CRX (O43186 whole entry): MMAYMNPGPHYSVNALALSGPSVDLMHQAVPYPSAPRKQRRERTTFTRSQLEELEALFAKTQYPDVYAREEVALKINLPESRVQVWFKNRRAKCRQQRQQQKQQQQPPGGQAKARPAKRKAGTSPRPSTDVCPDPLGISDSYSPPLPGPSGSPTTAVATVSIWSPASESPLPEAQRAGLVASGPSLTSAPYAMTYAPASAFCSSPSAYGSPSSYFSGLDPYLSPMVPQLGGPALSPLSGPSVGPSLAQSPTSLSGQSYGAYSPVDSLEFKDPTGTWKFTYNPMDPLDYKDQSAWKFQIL
Sequence of ELF4 (Q99607 whole entry): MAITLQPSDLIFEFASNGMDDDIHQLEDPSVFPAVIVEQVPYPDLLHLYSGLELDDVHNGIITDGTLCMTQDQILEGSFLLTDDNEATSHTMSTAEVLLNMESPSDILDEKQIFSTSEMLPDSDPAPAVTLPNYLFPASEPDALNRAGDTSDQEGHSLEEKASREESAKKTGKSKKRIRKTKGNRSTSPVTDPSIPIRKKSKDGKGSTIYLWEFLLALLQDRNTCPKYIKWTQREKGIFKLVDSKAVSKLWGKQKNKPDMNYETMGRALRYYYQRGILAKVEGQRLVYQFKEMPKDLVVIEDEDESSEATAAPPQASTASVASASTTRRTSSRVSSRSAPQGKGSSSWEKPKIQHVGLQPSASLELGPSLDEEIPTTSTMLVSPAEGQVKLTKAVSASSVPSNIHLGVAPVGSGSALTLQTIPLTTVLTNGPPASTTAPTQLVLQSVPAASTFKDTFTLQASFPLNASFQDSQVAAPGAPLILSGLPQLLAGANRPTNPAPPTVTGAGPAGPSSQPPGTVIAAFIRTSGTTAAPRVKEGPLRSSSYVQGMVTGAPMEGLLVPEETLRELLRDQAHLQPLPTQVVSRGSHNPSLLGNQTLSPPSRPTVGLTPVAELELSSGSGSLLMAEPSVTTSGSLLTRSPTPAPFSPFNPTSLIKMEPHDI
Sequence of ETV1 (P50549 whole entry): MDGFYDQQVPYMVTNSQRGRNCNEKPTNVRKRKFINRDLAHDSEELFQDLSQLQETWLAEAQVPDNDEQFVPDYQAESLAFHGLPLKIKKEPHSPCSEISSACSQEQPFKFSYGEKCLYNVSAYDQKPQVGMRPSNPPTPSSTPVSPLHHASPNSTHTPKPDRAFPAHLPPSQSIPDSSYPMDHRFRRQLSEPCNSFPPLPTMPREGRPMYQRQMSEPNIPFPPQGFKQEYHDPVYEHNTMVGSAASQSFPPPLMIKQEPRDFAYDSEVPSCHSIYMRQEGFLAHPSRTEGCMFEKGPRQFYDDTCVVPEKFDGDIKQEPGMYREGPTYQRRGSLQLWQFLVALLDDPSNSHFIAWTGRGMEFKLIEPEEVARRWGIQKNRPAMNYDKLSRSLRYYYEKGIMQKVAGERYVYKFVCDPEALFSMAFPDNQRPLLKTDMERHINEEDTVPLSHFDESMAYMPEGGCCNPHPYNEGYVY

## CTGCGC
[1]
  binding signal: 1.38 fold enrichment (6-mer frequency, TF over GST control)
[2]
  binding signal: 1.34 fold enrichment (6-mer frequency, TF over GST control)
[3]
  binding signal: 1.1 fold enrichment (6-mer frequency, TF over GST control)
[4]
  binding signal: 1.22 fold enrichment (6-mer frequency, TF over GST control)
[5]
  binding signal: 1.32 fold enrichment (6-mer frequency, TF over GST control)
[6]
  binding signal: 1.2 fold enrichment (6-mer frequency, TF over GST control)
[7]
  binding signal: 1.46 fold enrichment (6-mer frequency, TF over GST control)
[8]
  binding signal: 1.27 fold enrichment (6-mer frequency, TF over GST control)
[9]
  binding signal: 1.11 fold enrichment (6-mer frequency, TF over GST control)
[10]
  binding signal: 1.58 fold enrichment (6-mer frequency, TF over GST control)

## ATCCGG
[1]
  binding signal: 4.68 fold enrichment (6-mer frequency, TF over GST control)
[2]
  binding signal: 2.87 fold enrichment (6-mer frequency, TF over GST control)
[3]
  binding signal: 1.31 fold enrichment (6-mer frequency, TF over GST control)
[4]
  binding signal: 2.35 fold enrichment (6-mer frequency, TF over GST control)
[5]
  binding signal: 2.17 fold enrichment (6-mer frequency, TF over GST control)
[6]
  binding signal: 2.1 fold enrichment (6-mer frequency, TF over GST control)
[7]
  binding signal: 2.6 fold enrichment (6-mer frequency, TF over GST control)
[8]
  binding signal: 2.31 fold enrichment (6-mer frequency, TF over GST control)
[9]
  binding signal: 1.48 fold enrichment (6-mer frequency, TF over GST control)
[10]
  binding signal: 2.66 fold enrichment (6-mer frequency, TF over GST control)

## TCACCT
[1]
  binding signal: 1.17 fold enrichment (6-mer frequency, TF over GST control)
[2]
  binding signal: 1.18 fold enrichment (6-mer frequency, TF over GST control)
[3]
  binding signal: 1.03 fold enrichment (6-mer frequency, TF over GST control)
[4]
  binding signal: 1.31 fold enrichment (6-mer frequency, TF over GST control)
[5]
  binding signal: 1.33 fold enrichment (6-mer frequency, TF over GST control)
[6]
  binding signal: 1.12 fold enrichment (6-mer frequency, TF over GST control)
[7]
  binding signal: 1.21 fold enrichment (6-mer frequency, TF over GST control)
[8]
  binding signal: 1.25 fold enrichment (6-mer frequency, TF over GST control)
[9]
  binding signal: 1.15 fold enrichment (6-mer frequency, TF over GST control)
[10]
  binding signal: 1.19 fold enrichment (6-mer frequency, TF over GST control)

## TCTCGG
[1]
  binding signal: 1.31 fold enrichment (6-mer frequency, TF over GST control)
[2]
  binding signal: 1.41 fold enrichment (6-mer frequency, TF over GST control)
[3]
  binding signal: 1.89 fold enrichment (6-mer frequency, TF over GST control)
[4]
  binding signal: 1.1 fold enrichment (6-mer frequency, TF over GST control)
[5]
  binding signal: 1.4 fold enrichment (6-mer frequency, TF over GST control)
[6]
  binding signal: 1.38 fold enrichment (6-mer frequency, TF over GST control)
[7]
  binding signal: 1.48 fold enrichment (6-mer frequency, TF over GST control)
[8]
  binding signal: 1.33 fold enrichment (6-mer frequency, TF over GST control)
[9]
  binding signal: 1.44 fold enrichment (6-mer frequency, TF over GST control)
[10]
  binding signal: 1.38 fold enrichment (6-mer frequency, TF over GST control)

## GTATAT
[1]
  binding signal: 1.06 fold enrichment (6-mer frequency, TF over GST control)
[2]
  binding signal: 1.19 fold enrichment (6-mer frequency, TF over GST control)
[3]
  binding signal: 1.04 fold enrichment (6-mer frequency, TF over GST control)
[4]
  binding signal: 1.18 fold enrichment (6-mer frequency, TF over GST control)
[5]
  binding signal: 1.17 fold enrichment (6-mer frequency, TF over GST control)
[6]
  binding signal: 1.21 fold enrichment (6-mer frequency, TF over GST control)
[7]
  binding signal: 1.12 fold enrichment (6-mer frequency, TF over GST control)
[8]
  binding signal: 1.02 fold enrichment (6-mer frequency, TF over GST control)
[9]
  binding signal: 1.07 fold enrichment (6-mer frequency, TF over GST control)
[10]
  binding signal: 1.18 fold enrichment (6-mer frequency, TF over GST control)

## ACTGAT
[1]
  binding signal: 1.19 fold enrichment (6-mer frequency, TF over GST control)
[2]
  binding signal: 1.21 fold enrichment (6-mer frequency, TF over GST control)
[3]
  binding signal: 1.22 fold enrichment (6-mer frequency, TF over GST control)
[4]
  binding signal: 1.51 fold enrichment (6-mer frequency, TF over GST control)
[5]
  binding signal: 1.23 fold enrichment (6-mer frequency, TF over GST control)
[6]
  binding signal: 1.34 fold enrichment (6-mer frequency, TF over GST control)
[7]
  binding signal: 1.19 fold enrichment (6-mer frequency, TF over GST control)
[8]
  binding signal: 1.21 fold enrichment (6-mer frequency, TF over GST control)
[9]
  binding signal: 1.38 fold enrichment (6-mer frequency, TF over GST control)
[10]
  binding signal: 1.32 fold enrichment (6-mer frequency, TF over GST control)

## TCCTGT
[1]
  binding signal: 1.85 fold enrichment (6-mer frequency, TF over GST control)
[2]
  binding signal: 2.04 fold enrichment (6-mer frequency, TF over GST control)
[3]
  binding signal: 1.14 fold enrichment (6-mer frequency, TF over GST control)
[4]
  binding signal: 1.87 fold enrichment (6-mer frequency, TF over GST control)
[5]
  binding signal: 1.65 fold enrichment (6-mer frequency, TF over GST control)
[6]
  binding signal: 1.56 fold enrichment (6-mer frequency, TF over GST control)
[7]
  binding signal: 1.71 fold enrichment (6-mer frequency, TF over GST control)
[8]
  binding signal: 1.78 fold enrichment (6-mer frequency, TF over GST control)
[9]
  binding signal: 1.16 fold enrichment (6-mer frequency, TF over GST control)
[10]
  binding signal: 1.89 fold enrichment (6-mer frequency, TF over GST control)
